PubChem BioAssay AID1159580 (chemical genetic matrix, 2015)
Values joined by “and” are separate entries in the source; they are usually repeats but may differ in a detail not shown here. Identical values can stand only once. Out of some 5,500 compounds screened, about 2,000 (36%) were called active. Inconclusive results (about 18%) are left out. Rule as the data show it: active = normalized growth mostly below about 0.91 (no sharp cut-off); inconclusive = no clear call, values can overlap the other calls; inactive = mostly above about 0.92. Some of the results follow. A structure can be active in one record and inactive in another.

Experiment: chemical genetic growth profiling, strain panel (AID 1159580);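 also: tested at 20 µM; growth read once vehicle control cultures reached saturation at 30 °C; 1 = growth at the plate median or of vehicle wells; lower values mean less growth of the strain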
Conditions: S. cerevisiae deletion strains, growth OD

Measured: normalized growth

Cc1ccc(Cl)c(Nc2ccccc2C(=O)O)c1Cl
inactive: locus YAL013W, strain DEP1, stronger effect = lower value 0.938 | locus YAL021C, strain ccr4, stronger effect = lower value 0.917 | locus YAL040C, strain CLN3, stronger effect = lower value 0.916 | locus YBR021W, strain FUR4, stronger effect = lower value 0.954 | locus YCL061C, strain MRC1 (second series), stronger effect = lower value 0.965 | locus YDL035C, strain GPR1, stronger effect = lower value 0.939 | locus YDL074C, strain BRE1, stronger effect = lower value 0.799 | locus YDL101C, strain DUN1, stronger effect = lower value 0.957 | locus YDL185W, strain tfp1, stronger effect = lower value 0.953 | locus YDR069C, strain doa4, stronger effect = lower value 0.928 | locus YDR195W, strain ref2 1.11 | locus YDR363W, strain ESC2, stronger effect = lower value 0.985 | locus YER002W, strain NOP16, stronger effect = lower value 0.926 | locus YER167W, strain BCK2, stronger effect = lower value 0.905 | locus YFR010W, strain ubp6, stronger effect = lower value 0.931 | locus YGL078C, strain dbp3, stronger effect = lower value 0.969 | locus YGL240W, strain doc1, stronger effect = lower value 0.91 | locus YGL248W, strain PDE1, stronger effect = lower value 0.899 | locus YGR078C, strain PAC10, stronger effect = lower value 0.926 | locus YGR229C, strain SMI1, stronger effect = lower value 0.841 | locus YGR252W, strain gcn5, stronger effect = lower value 0.834 | locus YHR079C, strain IRE1, stronger effect = lower value 1.03 | locus YIL066C, strain RNR3, stronger effect = lower value 0.881 | locus YIL073C, strain SPO22, stronger effect = lower value 0.735 | locus YIL125W, strain kgd1, stronger effect = lower value 0.981 | locus YJL115W, strain asf1, stronger effect = lower value 0.934 | locus YJL187C, strain SWE1 (second series), stronger effect = lower value 0.897 | locus YJR043C, strain POL32, stronger effect = lower value 0.956
0.901 (active) and 0.983 (inactive): locus YHR030C, strain SLT2, stronger effect = lower value
0.664 (active) and 0.986 (inactive): locus YJL095W, strain BCK1, stronger effect = lower value
active: locus YAL026C, strain drs2, stronger effect = lower value 0.787 | locus YAL030W, strain snc1, stronger effect = lower value 0.876 | locus YBL061C, strain skt5, stronger effect = lower value 0.884 | locus YBR009C, strain hhf1, stronger effect = lower value 0.856 | locus YBR023C, strain chs3, stronger effect = lower value 0.852 | locus YBR171W, strain sec66, stronger effect = lower value 0.817 | locus YBR229C, strain ROT2, stronger effect = lower value 0.884 | locus YBR231C, strain swc5, stronger effect = lower value 0.885 | locus YBR279W, strain paf1, stronger effect = lower value 0.867 | locus YCL011C, strain gbp2, stronger effect = lower value 0.852 | locus YCL016C, strain dcc1, stronger effect = lower value 0.818 | locus YCL029C, strain bik1, stronger effect = lower value 0.887 | locus YCL061C, strain MRC1, stronger effect = lower value 0.891 | locus YCL069W, strain vba3, stronger effect = lower value 0.866 | locus YCR088W, strain abp1, stronger effect = lower value 0.876 | locus YDL005C, strain med2, stronger effect = lower value 0.895 | locus YDL040C, strain nat1, stronger effect = lower value 0.894 | locus YDL192W, strain arf1, stronger effect = lower value 0.824 | locus YDR001C, strain nth1, stronger effect = lower value 0.871 | locus YDR101C, strain arx1, stronger effect = lower value 0.906 | locus YDR137W, strain rgp1, stronger effect = lower value 0.455 | locus YDR159W, strain sac3, stronger effect = lower value 0.766 | locus YDR162C, strain NBP2, stronger effect = lower value 0.794 | locus YDR297W, strain sur2, stronger effect = lower value 0.908 | locus YDR318W, strain mcm21, stronger effect = lower value 0.83 | locus YDR334W, strain swr1, stronger effect = lower value 0.879 | locus YDR335W, strain msn5, stronger effect = lower value 0.896 | locus YDR388W, stronger effect = lower value 0.87 | locus YDR392W, strain spt3, stronger effect = lower value 0.188 | locus YDR502C, strain sam2, stronger effect = lower value 0.835 | locus YEL003W, strain gim4, stronger effect = lower value 0.904 | locus YEL037C, strain rad23, stronger effect = lower value 0.901 | locus YEL061C, strain CIN8 (second series), stronger effect = lower value 0.885 | locus YEL061C, strain CIN8, stronger effect = lower value 0.888 | locus YER015W, strain faa2, stronger effect = lower value 0.926 | locus YER016W, strain bim1, stronger effect = lower value 0.91 | locus YER110C, stronger effect = lower value 0.866 | locus YER111C, strain swi4, stronger effect = lower value 0.876 | locus YER155C, strain BEM2 (second series), stronger effect = lower value 0.644 | locus YER155C, strain BEM2, stronger effect = lower value 0.839 | locus YGL086W, strain mad1, stronger effect = lower value 0.905 | locus YGL167C, strain pmr1, stronger effect = lower value 0.829 | locus YGL173C, strain kem1, stronger effect = lower value 0.85 | locus YGL227W, strain vid30, stronger effect = lower value 0.906 | locus YGL253W, strain hxk2, stronger effect = lower value 0.81 | locus YGR135W, strain pre9, stronger effect = lower value 0.795 | locus YHR013C, strain ard1, stronger effect = lower value 0.793 | locus YHR027C, strain rpn1, stronger effect = lower value 0.903 | locus YHR079C, strain IRE1 (second series), stronger effect = lower value 0.876 | locus YHR094C, strain hxt1, stronger effect = lower value 0.869 | locus YHR129C, strain ARP1, stronger effect = lower value 0.91 | locus YHR142W, strain chs7, stronger effect = lower value 0.737 | locus YHR200W, strain rpn10, stronger effect = lower value 0.882 | locus YIR030C, strain dcg1, stronger effect = lower value 0.868 | locus YJL092W, strain hpr5, stronger effect = lower value 0.872 | locus YJL095W, strain BCK1 (second series), stronger effect = lower value 0.822 | locus YJL129C, strain trk1, stronger effect = lower value 0.644 | locus YJL134W, strain LCB3, stronger effect = lower value 0.906 | locus YJL154C, strain vps35, stronger effect = lower value 0.891 | locus YJL164C, strain tpk1, stronger effect = lower value 0.866 | locus YJL166W, strain qcr8, stronger effect = lower value 0.864 | locus YJL168C, strain set2, stronger effect = lower value 0.892 | locus YJL187C, strain SWE1, stronger effect = lower value 0.891
0.879 (active) and 0.942 (inactive): locus YDR150W, strain NUM1, stronger effect = lower value
